The full list was thinned out, with hits kept by preference.
IL1B secr inh = qHTS for Inhibitors of Inflammasome Signaling: IL-1-beta AlphaLISA Primary Screen | THP-1 LPS/ATP IL-1B secretion, AlphaLISA, 16 h; active compounds read low | activity change, % at 57.5 µM | 360,000 tested, 4.7% active; in the data active means activity change below about -50%; inconclusive means mostly about -30% to -49%
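THP-1 cells pretreated 1 hr with compounds (up to 57.5 uM final), then stimulated with LPS (250 ng/mL final) plus ATP (1.25 mM final); secreted IL-1B measured by AlphaLISA after 16 hr, decreased signal indicating inhibition.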
TDP1 cell noCPT = qHTS for Inhibitors of human tyrosyl-DNA phosphodiesterase 1 (TDP1): qHTS in cells in absence of CPT. Potency, µM (titrated, usually from 46.2 µM), without a hit: at the top dose activity change, negative = growth inhibition, hits mostly inhibitors. DT40 Tdp1-/- hTDP1 cells, no CPT, ATP luminescence, 48 h. 420,000 tested, 15% active; further: potency means the concentration at half of the fitted maximal effect; nearly all actives have a fitted effect of over 55% in size
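DT40 Tdp1-/-;hTDP1 cells, no CPT (DMSO vehicle only), 400 cells/well; compounds pin-transferred; ≥48 hr, 37 °C; CellTiter-Glo 30 min RT dark, luminescence read.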
HT1080 IDH1KD tx = qHTS for induction of synthetic lethality in tumor cells producing 2HG: qHTS for the HT-1080-IDH1KD cell line; HT-1080 IDH1 knockdown viability, ATP luminescence, 48 h; AID 686971, 2013; Potency, µM (doses to about 46.1 µM), for inactives: at the highest dose activity, negative = toxicity, actives largely listed as cytotoxic; 360,000 tested, 2% active;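 further: potency means the concentration at half of the fitted maximal effect; 0% = DMSO wells and -100% = cell-free medium wells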
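In this qHTS, HT-1080 cells depleted of IDH1 are exposed for 48 h at 37 °C to compound titrations. Toxicity is scored from CellTiter-Glo luminescence, with DMSO as full viability and medium alone as none.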
DT40 TDP1 CPT = qHTS for Inhibitors of human tyrosyl-DNA phosphodiesterase 1 (TDP1): qHTS in cells in presence of CPT; Potency, µM (highest dose often 46.2 µM), inactives show at the top dose activity change, negative = growth inhibition, most hits filed as inhibitors; chicken DT40 Tdp1-/-;hTDP1 cells + 20 nM CPT, ATP luminescence, 48 h; 420,000 tested, 12% active; AID 686979, 2013; further: potency means the concentration at half of the fitted maximal effect; nearly all actives have a fitted effect of over 55% in size
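Cell growth measured by CellTiter-Glo luminescence after a minimum 48 h, 37 C compound exposure with 20 nM CPT in Tdp1-knockout DT40 cells stably expressing hTDP1, seeded 400/well; qHTS titration format.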
12-LOX inh = Primary qHTS assay for inhibitors of human arachidonate 12S-lipoxygenase (ALOX12): Round 2 | Polyunsaturated fatty acid lipoxygenase ALOX12 (Homo sapiens), P18054 | purified 12hLO, xylenol orange hydroperoxide absorbance | Potency, µM (highest dose often 108 µM), without a hit: top-dose activity change, negative = inhibition, usual class: inhibitors | 580,000 tested, 1.1% active; further: potency means the concentration at half of the fitted maximal effect
Target sequence (P18054 whole entry, looked up): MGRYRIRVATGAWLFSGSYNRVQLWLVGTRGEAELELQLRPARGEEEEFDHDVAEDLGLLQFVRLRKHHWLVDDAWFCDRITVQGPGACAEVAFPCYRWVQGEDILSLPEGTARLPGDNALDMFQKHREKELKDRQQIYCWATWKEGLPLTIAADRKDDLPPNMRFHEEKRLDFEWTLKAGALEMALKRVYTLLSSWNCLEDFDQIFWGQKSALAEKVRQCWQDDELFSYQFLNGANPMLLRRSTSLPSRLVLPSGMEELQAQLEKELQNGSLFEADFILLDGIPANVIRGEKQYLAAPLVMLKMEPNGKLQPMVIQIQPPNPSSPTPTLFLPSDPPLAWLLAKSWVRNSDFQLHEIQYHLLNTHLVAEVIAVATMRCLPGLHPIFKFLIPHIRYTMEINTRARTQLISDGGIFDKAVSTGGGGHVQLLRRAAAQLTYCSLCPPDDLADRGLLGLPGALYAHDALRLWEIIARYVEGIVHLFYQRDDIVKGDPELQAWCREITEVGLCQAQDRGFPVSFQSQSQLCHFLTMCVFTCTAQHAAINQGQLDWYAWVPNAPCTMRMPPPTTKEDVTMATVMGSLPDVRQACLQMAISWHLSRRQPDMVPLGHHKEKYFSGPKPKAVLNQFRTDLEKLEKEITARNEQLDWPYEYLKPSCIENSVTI
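Purified human 12hLO (150 nM final) in 25 mM Hepes, 0.01% Triton X-100, pH 7.0 was preincubated 15 min at room temperature with compound. Then 40 uM arachidonic acid was added, 30 min. Hydroperoxide was read by Fe-XO absorbance ratio 573/405 nm.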
HT1080-NT tox = qHTS for induction of synthetic lethality in tumor cells producing 2HG: qHTS for the HT-1080-NT fibrosarcoma cell line; 360,000 tested, 1.6% active; Potency, µM (highest dose often 46.1 µM), for the others: top-dose activity, negative = less viability, usual class: cytotoxic; HT-1080-NT fibrosarcoma viability, CellTiter-Glo ATP luminescence, 48 h;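 further: NT is the 2HG producing partner of a matched IDH1 knockdown line; potency means the concentration at half of the fitted maximal effect; 0% = DMSO-treated cells and -100% = media-only wells without cells; nearly all actives have a fitted effect of over 55% in size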
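750 cells/well, RPMI + 5% FBS; 2 h settle, compound pin-transfer, 48 h at 37 degrees C. CellTiter-Glo 10 min RT, luminescence. Normalized to DMSO and media-only wells.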
* hit, by the source's call; i = inactive; u = inconclusive; x = no result shown; [ ] = dose if it differs, or a comment. Unless noted, the call rests on the fitted dose curve; in most records, active means well fitted curve in the direction sought with a large enough effect; inconclusive means small, poorly fitted or top-dose-only effect, or another doubt; inactive means no such curve, though single readings can be large; an effect the other way counts as inactive or inconclusive. Unless noted, on the % scale 0 is the no-effect control and ±100 the full control effect.

SMILES | IL1B secr inh | TDP1 cell noCPT | HT1080 IDH1KD tx | DT40 TDP1 CPT | 12-LOX inh | HT1080-NT tox
N#C/C(=C/c1ccccc1OC(F)F)C(=O)Nc1cccc(C(F)(F)F)c1 | x | x | x | x | -63% | x
COc1ccc(C2CC(=O)c3cnc(NC(=O)c4ccccc4OC)nc3C2)c(OC)c1 (stereo not drawn) | 8 | 15µM* | -12% | 16µM* | 3% | -18%
Nc1cc(OC(=O)c2cccs2)nn1S(=O)(=O)c1ccccc1 | -4 | -10% | -8% | -24% | -11% | 0%
CCOC(=O)c1cnc2c(C)cccc2c1Nc1ccc(O)cc1 | x | x | x | x | -28% | x
Cc1sc(NC(=O)C(Cc2ccccc2)Cc2ccccc2)c(C#N)c1C | x | x | x | x | 3% | x
CCn1nc(C(=O)Nc2cccc(C)c2C(=O)OC)c2ccccc2c1=O | x | x | x | x | 9% | x
CCOCCCNC1=C(Cl)C(=O)c2ccccc2C1=O | 33 | 6.5µM* | -6% | 5.8µM* | 0% | 12%
O=C1NC2(CCN(C(=O)c3ccccc3)C2)N=C1c1cccnc1 (stereo not drawn) | x | x | x | x | 8%[176 µM] | x
COc1ccc2[nH]cc(CCNc3ncnc4ccc(-c5ccccc5OC)cc34)c2c1 | x | u | x | u | -2% | x
Oc1ccccc1C1=Nc2ccccc2N=C(c2cccs2)C1 | -7 | -8% | u | -11% | 15% | -22%
CCOc1ccc(C(=O)OCc2c(Cl)cccc2Cl)cc1OC | x | x | x | x | -4% | x
CCOC(=O)N1CCC(N2Cc3cccc(C(=O)Nc4ccc(OC)c(OC)c4)c3C2=O)CC1 | u | u | 3% | 18µM* | 9%[57.4 µM] | 18%
Cc1cc(C)cc(NC(=S)Nc2ccccn2)c1 | i | 10µM* | 2% | 13µM* | 6.3µM* | 2%
O=C([C@H]1C[C@H](Oc2ccccc2)CN1C(=O)Cc1cccc(F)c1)N1CCOCC1 | x | x | x | x | 27% | x
COCCN1C(=O)N(c2ccccc2)C(=O)C1CC(=O)Nc1cc(OC)cc(OC)c1 (stereo not drawn) | -1 | 11% | 5% | -16% | u | -6%
CN(CCOc1ccc(F)cc1)C(=O)c1ccc2ccccc2n1 | x | x | x | x | 4% | x
CC(C)Cn1nc(C(=O)Nc2cccc(C(=O)NC3CC3)c2)c2ccccc2c1=O | -1 | 18µM* | 0% | u | 10% | -9%
COc1ccc(C(CC(=O)NCCc2ccc(OC)c(OC)c2)c2c[nH]c3ccccc23)c(OC)c1 (stereo not drawn) | x | x | x | x | 43% | x
COC(=O)c1ccc(NC(=S)NC2CC3CCC2C3)cc1 (stereo not drawn) | 3 | 21µM* | u | 18µM* | u | u
N#Cc1c(N)nc2c3c(sc(=N)c2c1N)NC(=O)CC3c1ccccc1 (stereo not drawn) | u | u | u | 5% | 0% | u
CCc1cccc2cc3c(N)c(C(=O)Nc4ccc(S(=O)(=O)N5CCCC5)cc4)sc3nc12 | -15 | 8.2µM* | -27% | u | u | -17%
CCOC(=O)/C(C#N)=C/c1cc2ccccc2nc1N1CCOCC1 | 25 | -9% | 1% | 20% | -15% | -1%
COc1ccc(NC(=O)CSc2nc3ccc(OC)cc3[nH]2)cc1 | 0 | -4% | 0% | -7% | -10% | 0%
CCn1c(=O)c(=O)[nH]c2cc(C(=O)N3CCC4(CC3)OCCO4)ccc21 | x | x | x | x | 29% | x
Cc1cc(C)cc(Nc2cc(C(=O)NCCCN(C)C3CCCCC3)c3ccccc3n2)c1 | x | 3.3µM* | x | 4.6µM* | u | x
SMILES | IL1B secr inh | TDP1 cell noCPT | HT1080 IDH1KD tx | DT40 TDP1 CPT | 12-LOX inh | HT1080-NT tox
c1coc(CNc2c3c(nc4ccccc24)CCC3)c1 | -74* | 23µM* | -13% | 16µM* | 0% | -7%
Cc1[nH]c2c(C(=O)NC3CCS(=O)(=O)C3)cccc2c1C (stereo not drawn) | x | x | x | x | -2% | x
N=c1n(CC(=O)c2cccc([N+](=O)[O-])c2)c2ccccc2n1Cc1ccccc1 | -104* | 21µM* | u | 16µM* | u | -23%
c1ccc(-c2csc3ncnc(Oc4ccc5ccccc5c4)c23)cc1 | x | x | x | x | -11% | x
O=C(COc1ccccc1[N+](=O)[O-])Nc1ccc(NC(=O)c2cc3ccccc3o2)cc1 | -12 | u | -22% | 23µM* | -2% | -10%
CCCCCNC(=O)C(C1CC1)n1c(=O)c(-c2ccco2)nc2ccccc21 (stereo not drawn) | 15 | 13µM* | 3% | 15µM* | 35µM* | -11%
CC(OC(=O)Cn1cnc2c1c(=O)n(C)c(=O)n2C)C(=O)Nc1ccc(F)cc1 (stereo not drawn) | x | x | x | x | -7% | x
Cc1ccc(NC(=O)c2cnc(N3CCCCC3)c3ccccc23)cc1 | x | x | x | x | -12% | x
S=c1[nH]nc(COc2ccccc2)n1/N=C/C(Cl)=C/c1ccccc1 | -91* | 16µM* | u | 23µM* | u | u
Cc1ccc2cc(CN(Cc3ccc(F)cc3)Cc3nnnn3C3CCCC3)c(=O)[nH]c2c1 | -61* | u | u | 29µM* | 9% | u
COC(=O)c1sccc1S(=O)(=O)Nc1ccc(OC(F)(F)F)cc1 | x | x | x | x | 14% | x
Cc1noc(-c2ccc(OC3CN(S(=O)(=O)c4c(C)nn(C)c4C)C3)cc2)n1 | x | x | x | x | 14% | x
COc1cccc(C(C(=O)NC2CCCCC2)N(C(=O)c2ccco2)c2ccccc2OC)c1 (stereo not drawn) | 4 | 12µM* | -14% | u | 1% | -9%
CCc1nc(Nc2ccc3c(c2)OCO3)c2oc3ccccc3c2n1 | u | 12µM* | -3% | 21µM* | -3% | -4%
COC(=O)c1cc(=O)nc2sc(-c3ccc(F)cc3)nn12 | -6 | u | -14% | 23µM* | x | -5%
CCN1CCN(CCNC(=O)CSc2ncnc3c2sc2cccc(F)c23)CC1 | x | x | x | x | 10% | x
Cc1cc(C)n2nc(C(=O)N/N=C/c3c4ccccc4cc4ccccc34)nc2n1 | -8 | 21µM* | u | 23µM* | -11% | u
CCOc1ccc(N2C(=O)c3n[nH]c(-c4cccs4)c3C2c2cccc(F)c2)cc1 (stereo not drawn) | x | u | x | u | -21% | x
Cc1ccc(NC(=O)Cn2c(=O)ccc3cc(S(=O)(=O)N4CCC(C)CC4)ccc32)cc1C | x | -60% | x | u | -25% | x
O=C(C[n+]1ccn(-c2ccccc2)c1)c1ccc([N+](=O)[O-])cc1 | 54 | 16µM* | -17% | 15µM* | 0% | -29%

Assay outcomes from PubChem BioAssay.
